Assay results reported in the supplement of paper PMC7411054.
Where a name gives a salt, the structure may show the parent alone.

Columns and labels:
Details in all cases: treatment time: 24 h
[1] = system: A549-ACTB-RAB5A; assay: phenotypically active (imaging signature differs from DMSO and reproducible) at any of 0.3-9 uM (binary (1 = active, 0 = inactive)); higher = active
Method in brief: (§1)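 Four wells per concentration (0.3, 1, 3 or 9 µM) were treated for 24 h in each of fifteen gene-edited reporter lines from A549, HepG2 and WPMY1 cells, then imaged live. After normalising live-cell features to solvent control wells, deviation was defined as ≥3 of 4 wells lying past the 95th percentile of control Euclidean distances. Reproducibility was defined as a median replicate Pearson correlation above the 95th percentile of non-replicates. Both had to hold for phenotypic activity.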

[2] = system: A549-CANX-COX4; assay: as above
Method in brief: as §1

[3] = system: A549-GM130-SQSTM1; assay: as above
Method in brief: as §1

[4] = system: A549-TP53BP1-CLTA; assay: as above
Method in brief: as §1

[5] = system: A549-TUBA1B-RELA; assay: as above
Method in brief: as §1

[6] = system: HepG2-ACTB-RAB5A; assay: as above
Method in brief: as §1

[7] = system: HepG2-CANX-COX4; assay: as above
Method in brief: as §1

[8] = system: HepG2-GM130-SQSTM1; assay: as above
Method in brief: as §1

[9] = system: HepG2-TP53BP1-CLTA; assay: as above
Method in brief: as §1

[10] = system: HepG2-TUBA1B-RELA; assay: as above
Method in brief: as §1

[11] = system: WPMY1-ACTB-RAB5A; assay: as above
Method in brief: as §1

[12] = system: WPMY1-CANX-COX4; assay: as above
Method in brief: as §1

[13] = system: WPMY1-GM130-SQSTM1; assay: as above
Method in brief: as §1

[14] = system: WPMY1-TP53BP1-CLTA; assay: as above
Method in brief: as §1

[15] = system: WPMY1-TUBA1B-RELA; assay: as above
Method in brief: as §1

[16] = system: A549-ACTB-RAB5A; assay: lowest phenotypically active concentration; higher = less potent
Method in brief: as §1

[17] = system: A549-CANX-COX4; assay: as above
Method in brief: as §1

[18] = system: A549-GM130-SQSTM1; assay: as above
Method in brief: as §1

[19] = system: A549-TP53BP1-CLTA; assay: as above
Method in brief: as §1

[20] = system: A549-TUBA1B-RELA; assay: as above
Method in brief: as §1

SMILES	phenotypically active [1]	phenotypically active [2]	phenotypically active [3]	phenotypically active [4]	phenotypically active [5]	phenotypically active [6]	phenotypically active [7]	phenotypically active [8]	phenotypically active [9]	phenotypically active [10]	phenotypically active [11]	phenotypically active [12]	phenotypically active [13]	phenotypically active [14]	phenotypically active [15]	lowest phenotypically active concentration [16]	lowest phenotypically active concentration [17]	lowest phenotypically active concentration [18]	lowest phenotypically active concentration [19]	lowest phenotypically active concentration [20]
C[N+](C)(C)CCOC(N)=O [Carbamoylcholine chloride]	0 (inactive)	0 (inactive)	0 (inactive)	0 (inactive)	0 (inactive)	0 (inactive)	0 (inactive)	0 (inactive)	0 (inactive)	0 (inactive)	0 (inactive)	0 (inactive)	0 (inactive)	0 (inactive)	0 (inactive)					
N[C@@H](C(=O)O)c1ccc(C(=O)O)c(C(=O)O)c1	0 (inactive)	0 (inactive)	0 (inactive)	0 (inactive)	0 (inactive)	0 (inactive)	0 (inactive)	0 (inactive)	0 (inactive)	0 (inactive)	0 (inactive)	0 (inactive)	0 (inactive)	0 (inactive)	0 (inactive)					
O=c1[nH]cnc2[nH]ncc12 [Allopurinol]	0 (inactive)	0 (inactive)	0 (inactive)	0 (inactive)	0 (inactive)	0 (inactive)	0 (inactive)	0 (inactive)	0 (inactive)	0 (inactive)	0 (inactive)	0 (inactive)	0 (inactive)	0 (inactive)	0 (inactive)					
CC[N+](C)(C)c1cccc(O)c1 [edrophonium]	0 (inactive)	0 (inactive)	0 (inactive)	0 (inactive)	0 (inactive)	0 (inactive)	0 (inactive)	0 (inactive)	0 (inactive)	0 (inactive)	0 (inactive)	0 (inactive)	0 (inactive)	0 (inactive)	0 (inactive)					
Cc1occc(=O)c1O [3-hydroxy-2-methyl-4-pyrone]	0 (inactive)	0 (inactive)	0 (inactive)	0 (inactive)	0 (inactive)	0 (inactive)	0 (inactive)	0 (inactive)	0 (inactive)	0 (inactive)	0 (inactive)	0 (inactive)	0 (inactive)	0 (inactive)	0 (inactive)					
NS(=O)(=O)c1cc(C2(O)NC(=O)c3ccccc32)ccc1Cl (stereo not given) [chlorthalidone]	0 (inactive)	0 (inactive)	0 (inactive)	0 (inactive)	0 (inactive)	0 (inactive)	0 (inactive)	0 (inactive)	0 (inactive)	0 (inactive)	0 (inactive)	0 (inactive)	0 (inactive)	0 (inactive)	0 (inactive)					
CC(C)NCC(O)c1ccc(NS(C)(=O)=O)cc1 (stereo not given) [sotalol]	0 (inactive)	0 (inactive)	0 (inactive)	0 (inactive)	0 (inactive)	0 (inactive)	0 (inactive)	0 (inactive)	0 (inactive)	0 (inactive)	0 (inactive)	0 (inactive)	0 (inactive)	0 (inactive)	0 (inactive)					
C[C@@H]1C[C@H]2[C@@H]3C[C@H](F)C4=CC(=O)C=C[C@]4(C)[C@@]3(F)[C@@H](O)C[C@]2(C)[C@@]1(O)C(=O)COC(=O)C(C)(C)C [flumethasone pivalate]	1 (active)	1 (active)	1 (active)	1 (active)	1 (active)	0 (inactive)	0 (inactive)	0 (inactive)	0 (inactive)	0 (inactive)	0 (inactive)	0 (inactive)	0 (inactive)	0 (inactive)	0 (inactive)	≤ 0.3 µM	≤ 0.3 µM	≤ 0.3 µM	≤ 0.3 µM	≤ 0.3 µM
CCN(CCO)CCCOc1ccc2c(Nc3cc(CC(=O)Nc4cccc(F)c4)n[nH]3)ncnc2c1 [barasertib-HQPA]	1 (active)	1 (active)	1 (active)	1 (active)	1 (active)	1 (active)	1 (active)	1 (active)	1 (active)	1 (active)	1 (active)	1 (active)	1 (active)	1 (active)	1 (active)	≤ 0.3 µM	≤ 0.3 µM	≤ 0.3 µM	≤ 0.3 µM	≤ 0.3 µM
Nc1ccc(-c2ccc3ncc4ccc(=O)n(-c5cccc(C(F)(F)F)c5)c4c3c2)cn1 [Torin 2]	1 (active)	1 (active)	1 (active)	1 (active)	1 (active)	1 (active)	1 (active)	1 (active)	1 (active)	1 (active)	1 (active)	1 (active)	1 (active)	1 (active)	1 (active)	≤ 0.3 µM	≤ 0.3 µM	≤ 0.3 µM	≤ 0.3 µM	≤ 0.3 µM
NC(=O)Nc1sc(-c2ccc(F)cc2)cc1C(N)=O	1 (active)	1 (active)	1 (active)	1 (active)	1 (active)	1 (active)	1 (active)	1 (active)	1 (active)	1 (active)	1 (active)	1 (active)	1 (active)	1 (active)	1 (active)	3 µM	3 µM	3 µM	9 µM	3 µM
COc1ccc(S(=O)(=O)N(C(C)=O)c2ccccc2/C=C/c2cc[n+]([O-])cc2)cc1	1 (active)	1 (active)	1 (active)	1 (active)	1 (active)	1 (active)	1 (active)	1 (active)	1 (active)	1 (active)	1 (active)	1 (active)	1 (active)	1 (active)	1 (active)	1 µM	3 µM	≤ 0.3 µM	3 µM	≤ 0.3 µM
COc1cc2nc(-c3cc(F)ccc3O)nc(N[C@@H]3CNC[C@H]3C(C)(C)O)c2cc1OC	1 (active)	1 (active)	1 (active)	1 (active)	1 (active)	1 (active)	1 (active)	1 (active)	1 (active)	1 (active)	1 (active)	1 (active)	1 (active)	1 (active)	1 (active)	3 µM	9 µM	9 µM	9 µM	9 µM
C[C@@H](CN1CCC(n2c(=O)[nH]c3cc(Cl)ccc32)CC1)NC(=O)c1ccc2ccccc2c1	1 (active)	1 (active)	1 (active)	1 (active)	1 (active)	1 (active)	1 (active)	1 (active)	1 (active)	1 (active)	1 (active)	1 (active)	1 (active)	1 (active)	1 (active)	3 µM	9 µM	3 µM	9 µM	3 µM
Nc1nccc2c1ncn2[C@@H]1C=C(CO)[C@@H](O)[C@H]1O [3-Deazaneplanocin A hydrochloride]	1 (active)	1 (active)	1 (active)	1 (active)	1 (active)	1 (active)	1 (active)	1 (active)	1 (active)	1 (active)	1 (active)	1 (active)	1 (active)	1 (active)	1 (active)	≤ 0.3 µM	1 µM	3 µM	≤ 0.3 µM	3 µM
Cc1ccc([N+](=O)[O-])cc1S(=O)(=O)N(C)/N=C/c1cnc2ccc(Br)cn12	1 (active)	1 (active)	1 (active)	1 (active)	1 (active)	1 (active)	1 (active)	1 (active)	1 (active)	1 (active)	1 (active)	1 (active)	1 (active)	1 (active)	1 (active)	≤ 0.3 µM	≤ 0.3 µM	≤ 0.3 µM	≤ 0.3 µM	≤ 0.3 µM
Oc1cccc(Nc2ccnc3cc(-c4cccc(CN5CCOCC5)c4)sc23)c1 [LCB 03-0110 dihydrochloride]	1 (active)	1 (active)	1 (active)	1 (active)	1 (active)	1 (active)	1 (active)	1 (active)	1 (active)	1 (active)	1 (active)	1 (active)	1 (active)	1 (active)	1 (active)	1 µM	3 µM	1 µM	3 µM	1 µM
COc1cc(Br)c(Nc2nc(-c3c(C)nc4ncccn34)cs2)c(Br)c1	1 (active)	1 (active)	1 (active)	1 (active)	1 (active)	1 (active)	1 (active)	1 (active)	1 (active)	1 (active)	1 (active)	1 (active)	1 (active)	1 (active)	1 (active)	1 µM	1 µM	1 µM	1 µM	1 µM
COC(=O)Nc1nc2ccc(C(=O)c3cccs3)cc2[nH]1 [Nocodazole]	1 (active)	1 (active)	1 (active)	1 (active)	1 (active)	1 (active)	1 (active)	1 (active)	1 (active)	1 (active)	1 (active)	1 (active)	1 (active)	1 (active)	1 (active)	≤ 0.3 µM	≤ 0.3 µM	≤ 0.3 µM	≤ 0.3 µM	≤ 0.3 µM
CC[C@H](CO)Nc1nc(NCc2ccc(-c3ccccn3)cc2)c2ncn(C(C)C)c2n1	1 (active)	1 (active)	1 (active)	1 (active)	1 (active)	1 (active)	1 (active)	1 (active)	1 (active)	1 (active)	1 (active)	1 (active)	1 (active)	1 (active)	1 (active)	≤ 0.3 µM	≤ 0.3 µM	≤ 0.3 µM	≤ 0.3 µM	≤ 0.3 µM
COc1cc(N2CCOCC2)ccc1Nc1ncc(Cl)c(Nc2ccccc2NS(C)(=O)=O)n1	1 (active)	1 (active)	1 (active)	1 (active)	1 (active)	1 (active)	1 (active)	1 (active)	1 (active)	1 (active)	1 (active)	1 (active)	1 (active)	1 (active)	1 (active)	3 µM	3 µM	3 µM	3 µM	3 µM
COc1c(C)cnc(Cn2cc(C#CCC(C)(C)O)c3c(Cl)nc(N)nc32)c1C	1 (active)	1 (active)	1 (active)	1 (active)	1 (active)	1 (active)	1 (active)	1 (active)	1 (active)	1 (active)	1 (active)	1 (active)	1 (active)	1 (active)	1 (active)	≤ 0.3 µM	≤ 0.3 µM	≤ 0.3 µM	≤ 0.3 µM	≤ 0.3 µM
